Laboratory results: PubChem BioAssay (NCI)
About 79,000 compounds went through this panel and 15% of them were active in at least one assay; those are over-represented in the sample as a whole. A number with no mark means an inactive call. Active and inactive are the calls of the source. Rule as the data show it: active = growth inhibition above about 70%; inactive = the rest.

Assays:
[1] = NCI Yeast Anticancer Drug Screen. Data for the rad50 strain (AID 155);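 also: 0% = growth of vehicle-only cultures of the same strain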; settings: S. cerevisiae rad50 strain growth inhibition, hits give high values
Procedure, shortened: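 Compounds were tested on a yeast strain with an engineered DNA damage repair alteration; the reported value is growth inhibition normalised to vehicle treatment.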

[2] = NCI Yeast Anticancer Drug Screen. Data for the mec2-1 strain (AID 157); settings: S. cerevisiae mec2-1 strain, hits give high values
Procedure, shortened: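 Using mec2-1 yeast: add compound, measure growth, express inhibition versus vehicle-treated cultures.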

[3] = NCI Yeast Anticancer Drug Screen. Data for the sgs1 mgt1 strain (AID 161);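 also: 0% = growth of cultures given vehicle only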; settings: S. cerevisiae sgs1 mgt1 strain, hits give high values
Procedure, shortened: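 Compounds are added to genetically altered yeast, and growth is compared with cultures given vehicle alone to give percent inhibition.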

[4] = NCI Yeast Anticancer Drug Screen. Data for the cln2 rad14 strain (AID 165);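 also: 0% = growth equal to vehicle treated cultures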; settings: S. cerevisiae cln2 rad14 strain, hits give high values
Procedure, shortened: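 Yeast strain cln2 rad14, bearing defects in cell cycle control and DNA repair, serves as the test system; values reflect growth inhibition compared with vehicle.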

[5] = NCI Yeast Anticancer Drug Screen. Data for the bub3 strain (AID 167); settings: S. cerevisiae bub3 mutant strain, hits give high values
Procedure, shortened: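 Growth of a checkpoint-deficient yeast mutant is measured after compound exposure. Values represent inhibition relative to vehicle.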

[6] = NCI Yeast Anticancer Drug Screen. Data for the mlh1 rad18 strain (AID 175); settings: S. cerevisiae mlh1 rad18 strain growth inhibition, hits give high values
Procedure, shortened: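 Steps: expose repair-defective yeast to compound; measure growth; express inhibition against vehicle-treated controls.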

[7] = at 5.0 µM (retest, dose inferred, filed as 0.5)
[8] = at 50.0 µM (retest, dose inferred, filed as 5.0)

Structure (SMILES) | growth inhibition [1, 7] | growth inhibition [1, 8] | growth inhibition ([1]; at 50.0 µM) | growth inhibition [2, 7] | growth inhibition [2, 8] | growth inhibition ([2]; at 50.0 µM) | growth inhibition [3, 7] | growth inhibition [3, 8] | growth inhibition ([3]; at 50.0 µM) | growth inhibition [4, 7] | growth inhibition [4, 8] | growth inhibition ([4]; at 50.0 µM) | growth inhibition [5, 7] | growth inhibition [5, 8] | growth inhibition ([5]; at 50.0 µM) | growth inhibition [6, 7] | growth inhibition [6, 8] | growth inhibition ([6]; at 50.0 µM)
Cn1c(C2CCC(=O)N2Cc2ccccc2)n[nH]c1=S (configuration not stated) | 1% | 0% | 55.5% | -1% | -3% | 22.4% | 4% | -2% | 74.4% (active) | 2% | 3% | -1.85% | 3% | -2% | 62.5% | 1% | -4% | 89.5% (active)
O=c1c2ccccc2sc2c1c(N(CCO)CCO)cc1ccccc12 | 45% | 94% (active) | 97.5% (active) | 6% | 94% (active) | 95.8% (active) | 12% | 93% (active) | 97.9% (active) | -7% | 78% (active) | 96.2% (active) | -5% | 93% (active) | 96.8% (active) | 19% | 95% (active) | 97.6% (active)
CC(=O)Oc1ccc(Cl)cc1Cc1cc(Cl)ccc1OC(C)=O | 17% | 85% (active) | 94.2% (active) | -1% | 93% (active) | 90.7% (active) | 7% | 83% (active) | 94.5% (active) | -4% | 94% (active) | 89.2% (active) | -3% | 88% (active) | 94.5% (active) | 2% | 94% (active) | 95.2% (active)
O=C1OC(=O)C2C1C1(c3ccccc3)OC2(c2ccccc2)c2c(Br)c(Br)c(Br)c(Br)c21 (configuration not stated) | 23% | 99% (active) | 98.8% (active) | 25% | 100% (active) | 99.4% (active) | 15% | 99% (active) | 99.2% (active) | 18% | 99% (active) | 98.6% (active) | 2% | 99% (active) | 98.7% (active) | 38% | 99% (active) | 98.2% (active)
CCOC(=O)C(=O)Nc1nc2c(s1)C(=O)c1ccccc1C2=O | 14% | 96% (active) | 98.5% (active) | 18% | 98% (active) | 95.8% (active) | 14% | 99% (active) | 96.9% (active) | -3% | 89% (active) | 90% (active) | 46% | 96% (active) | 98.5% (active) | 17% | 94% (active) | 96.3% (active)
Cc1ccc(S(=O)(=O)OC2C(C)OCOC(C)C2OS(=O)(=O)c2ccc(C)cc2)cc1 (configuration not stated) | 1% | 0% | 24.6% | -2% | -1% | 11.9% | -2% | -17% | 5.9% | 0% | -12% | 16.6% | 2% | 15% | 93% (active) | 1% | 1% | -3.85%
COc1ccc2c(c1)Cc1ccccc1C2=O | 14% | 34% | 15.8% | 3% | 8% | 4% | 0% | 1% | 6.75% | 1% | 3% | -0.35% | 75% (active) | 85% (active) | 40.6% | 2% | 14% | 9.1%
CCc1cccc(C)c1NC(=O)/C(Cl)=C(\Cl)C(=O)O | 67% | 99% (active) | 99.4% (active) | 65% | 100% (active) | 99.5% (active) | 67% | 100% (active) | 99.7% (active) | 54% | 99% (active) | 99.1% (active) | 94% (active) | 100% (active) | 99.5% (active) | 53% | 100% (active) | 99.4% (active)
N#Cc1cc([N+](=O)[O-])ccc1NC(=O)/C(=N/N)C(C(=O)c1ccc(Cl)c(Cl)c1)C1OC(=O)c2ccccc21 (configuration not stated) | 23% | 23% | 91.8% (active) | 11% | 11% | 92.2% (active) | 18% | 18% | 91.2% (active) | 1% | 1% | 90.2% (active) | 11% | 11% | 92.4% (active) | 5% | 5% | 92% (active)
C=CC(c1ccccc1)[C@@]1(OC(C)=O)C(=O)C(=O)OC1C1COC(C)(C)O1 (some centres not stated) | 62% | 98% (active) | 86.3% (active) | 75% (active) | 98% (active) | 77.7% (active) | 65% | 100% (active) | 88.3% (active) | 30% | 94% (active) | 86.9% (active) | 84% (active) | 100% (active) | 85.1% (active) | 81% (active) | 98% (active) | 90.4% (active)
O=S(=O)(Nc1ccc2c3c(cccc13)C=C2)c1ccccc1 | -1% | 98% (active) | 64.5% | -4% | 94% (active) | 75.2% (active) | -7% | 97% (active) | 79.8% (active) | -9% | 96% (active) | 61.3% | -1% | 98% (active) | 63.4% | -2% | 97% (active) | 92.3% (active)
CC(=O)OCc1cc2ccccc2nc1C(Br)(Br)Br | -11% | 95% (active) | 96% (active) | -6% | 95% (active) | 95.8% (active) | 39% | 99% (active) | 97.5% (active) | -4% | 96% (active) | 96.7% (active) | 62% | 99% (active) | 95.2% (active) | 39% | 96% (active) | 96.7% (active)
COc1cc(Nc2ccc(Oc3ccc(O)cc3)cc2)c2ncccc2c1 | 6% | 31% | 42.5% | -12% | 51% | 53.1% | -12% | 34% | 22.4% | 2% | 22% | 57.4% | -9% | 5% | 7.85% | 14% | 59% | 76% (active)
COC(=O)c1ccc2c(c1)CC1(C2)Cc2ccccc2C1=O (configuration not stated) | 14% | 88% (active) | 68% | -20% | 92% (active) | 77% (active) | -4% | 84% (active) | 83.5% (active) | -37% | 64% | 57.5% | 6% | 98% (active) | 87.1% (active) | -17% | 94% (active) | 79.5% (active)
CN(C)c1ccc(/C=C(/NC(=O)c2ccccc2)c2nc3ccc(Cl)cc3[nH]2)cc1 | 16% | 16% | 64.7% | 6% | 6% | 68.3% | -2% | -2% | 67.2% | 16% | 16% | 60.5% | -8% | -8% | 71.5% (active) | -25% | -25% | 73.8% (active)
COC(=O)c1nnn(-c2cc(Cl)ccc2Cl)c1C(=O)c1ccc(Cl)c(Cl)c1 | 12% | 98% (active) | 98.8% (active) | 4% | 98% (active) | 96.8% (active) | 14% | 98% (active) | 99% (active) | 6% | 97% (active) | 95.5% (active) | 18% | 99% (active) | 95.3% (active) | 17% | 99% (active) | 99% (active)
CC(C)=NOc1ccc([N+](=O)[O-])cc1[N+](=O)[O-] | 19% | 87% (active) | 89.9% (active) | 11% | 81% (active) | 53% | 17% | 84% (active) | 54.1% | 2% | 48% | 30.5% | 4% | 81% (active) | 55.3% | 5% | 93% (active) | 71.3% (active)
CC1CC2(C)ON=C(c3ccccc3)N2c2ccccc2S1 (configuration not stated) | -25% | 98% (active) | 87.7% (active) | -4% | 93% (active) | 90% (active) | -24% | 94% (active) | 82.7% (active) | -6% | 97% (active) | 87% (active) | 10% | 97% (active) | 87% (active) | 4% | 98% (active) | 83.7% (active)
CCCCSc1nc2c([nH]1)c(=S)n(C)c(=S)n2C | 2% | 80% (active) | 63.5% | 20% | 91% (active) | 82% (active) | 12% | 67% | 55.5% | -5% | 85% (active) | 69.7% | -12% | 92% (active) | 66.3% | -7% | 86% (active) | 81.2% (active)
